PubChem BioAssay (NCI)
The panel holds about 79,000 compounds, 15% with a hit somewhere; the sample as a whole holds those more often. Values without a mark were called inactive. Calls of active or inactive are those of the source. No stated cut-off is given here; in the data, active means growth inhibition above about 70%; inactive means the rest.

Assays:
[1] = NCI Yeast Anticancer Drug Screen. Data for the rad50 strain (AID 155);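 further: 0% = growth of vehicle-only cultures of the same strain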; details: S. cerevisiae rad50 strain growth inhibition, active compounds read high
How it was run: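 Growth of the mutant yeast was measured after compound exposure and referenced to vehicle-treated cultures.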

[2] = NCI Yeast Anticancer Drug Screen. Data for the mec2-1 strain (AID 157); details: S. cerevisiae mec2-1 strain, active compounds read high
How it was run: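 Growth inhibition is read against vehicle-treated controls after compound exposure of the mec2-1 yeast strain, which is defective in DNA damage repair or cell cycle control.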

[3] = NCI Yeast Anticancer Drug Screen. Data for the sgs1 mgt1 strain (AID 161);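 further: 0% = growth of cultures given vehicle only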; details: S. cerevisiae sgs1 mgt1 strain, active compounds read high
How it was run: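 Compounds are added to genetically altered yeast, and growth is compared with cultures given vehicle alone to give percent inhibition.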

[4] = NCI Yeast Anticancer Drug Screen. Data for the cln2 rad14 strain (AID 165);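 further: 0% = growth equal to vehicle treated cultures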; details: S. cerevisiae cln2 rad14 strain, active compounds read high
How it was run: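 Growth inhibition, relative to vehicle-treated controls, is the read-out. The test organism is a yeast strain with defined genetic alterations, cln2 rad14.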

[5] = NCI Yeast Anticancer Drug Screen. Data for the bub3 strain (AID 167); details: S. cerevisiae bub3 mutant strain, active compounds read high
How it was run: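 Whole-cell yeast assay. The mutant strain was incubated with compounds, and growth inhibition was determined by comparison with vehicle-treated cells.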

[6] = NCI Yeast Anticancer Drug Screen. Data for the mlh1 rad18 strain (AID 175); details: S. cerevisiae mlh1 rad18 strain growth inhibition, active compounds read high
How it was run: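 Cells of a genetically altered yeast strain, deficient in DNA damage repair, were treated with compound. Their growth was then compared with that of vehicle-treated cultures to give inhibition.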

[7] = at 5.0 µM (retest, dose inferred, filed as 0.5)
[8] = at 50.0 µM (retest, dose inferred, filed as 5.0)

In the case of `CC(NNC(=S)N1CCCC1)c1ccccn1` (stereo not given), the growth inhibition [1, 7] is reported as 63%, the growth inhibition [1, 8] is reported as 97% (active) and the growth inhibition ([1]; at 50.0 µM) is reported as 98.8% (active). For the same compound, the growth inhibition [2, 7] was 52%, the growth inhibition [2, 8] was 98% (active) and the growth inhibition ([2]; at 50.0 µM) was 98.7% (active). The growth inhibition [3, 7] was 63%, the growth inhibition [3, 8] was 98% (active) and the growth inhibition ([3]; at 50.0 µM) was 98.9% (active). The growth inhibition [4, 7] was 48%, the growth inhibition [4, 8] was 98% (active) and the growth inhibition ([4]; at 50.0 µM) was 99% (active). For the same compound, the growth inhibition [5, 7] was 53%, the growth inhibition [5, 8] was 98% (active) and the growth inhibition ([5]; at 50.0 µM) was 99.2% (active). For the same compound, the growth inhibition [6, 7] was 60%, the growth inhibition [6, 8] was 98% (active) and the growth inhibition ([6]; at 50.0 µM) was 98.8% (active).

With `Nc1ccc(Cl)c2cccnc12` the growth inhibition [1, 7] was 11%, the growth inhibition [1, 8] was 92% (active) and the growth inhibition ([1]; at 50.0 µM) was 97.5% (active). For the same compound, the growth inhibition [2, 7] was 4%, the growth inhibition [2, 8] was 94% (active) and the growth inhibition ([2]; at 50.0 µM) was 35.5%. The growth inhibition [3, 7] was 5%, the growth inhibition [3, 8] was 89% (active) and the growth inhibition ([3]; at 50.0 µM) was 86.7% (active). The growth inhibition [4, 7] was 0%, the growth inhibition [4, 8] was 46% and the growth inhibition ([4]; at 50.0 µM) was 87.2% (active). The growth inhibition [5, 7] was 0%, the growth inhibition [5, 8] was 90% (active) and the growth inhibition ([5]; at 50.0 µM) was 15.2%. For the same compound, the growth inhibition [6, 7] was 7%, the growth inhibition [6, 8] was 94% (active) and the growth inhibition ([6]; at 50.0 µM) was 91.9% (active).

`CC(=O)OCC1OC(Sc2ccc3ccccc3c2)C(OC(C)=O)C(OC(C)=O)C1OC(C)=O` (stereo not given) gave a growth inhibition [1, 7] of 2%, a growth inhibition [1, 8] of -7% and a growth inhibition ([1]; at 50.0 µM) of 23.9%. It also gave a growth inhibition [2, 7] of 3%, a growth inhibition [2, 8] of 2% and a growth inhibition ([2]; at 50.0 µM) of 12.8%. For the same compound, the growth inhibition [3, 7] was 2%, the growth inhibition [3, 8] was 1% and the growth inhibition ([3]; at 50.0 µM) was 2.7%. For the same compound, the growth inhibition [4, 7] was 1%, the growth inhibition [4, 8] was -15% and the growth inhibition ([4]; at 50.0 µM) was 52.4%. The growth inhibition [5, 7] was 4%, the growth inhibition [5, 8] was 7% and the growth inhibition ([5]; at 50.0 µM) was 70.2% (active). It also gave a growth inhibition [6, 7] of 0%, a growth inhibition [6, 8] of -2% and a growth inhibition ([6]; at 50.0 µM) of 22%.

Compound `CCCCCN1C(=O)CC(C(=O)OCC)=C1C` has a growth inhibition [1, 7] of 3%, a growth inhibition [1, 8] of -14% and a growth inhibition ([1]; at 50.0 µM) of -12%. It also gave a growth inhibition [2, 7] of -3%, a growth inhibition [2, 8] of -8% and a growth inhibition ([2]; at 50.0 µM) of -17.2%. For the same compound, the growth inhibition [3, 7] was -4%, the growth inhibition [3, 8] was -14% and the growth inhibition ([3]; at 50.0 µM) was -23.9%. For the same compound, the growth inhibition [4, 7] was -9%, the growth inhibition [4, 8] was 1% and the growth inhibition ([4]; at 50.0 µM) was 76.5% (active). For the same compound, the growth inhibition [5, 7] was -3%, the growth inhibition [5, 8] was 3% and the growth inhibition ([5]; at 50.0 µM) was 30.3%. It also gave a growth inhibition [6, 7] of 1%, a growth inhibition [6, 8] of -10% and a growth inhibition ([6]; at 50.0 µM) of 9.1%.

In the case of `O=c1[nH]c2cc(Cl)ccc2nc1/C=C(\O)c1ccc(N2CCN(c3ccc(/C(O)=C/c4nc5ccc(Cl)cc5[nH]c4=O)cc3)CC2)cc1`, the growth inhibition [1, 7] is reported as 10%, the growth inhibition [1, 8] is reported as 12% and the growth inhibition ([1]; at 50.0 µM) is reported as 95.8% (active). The growth inhibition [2, 7] was 0%, the growth inhibition [2, 8] was 19% and the growth inhibition ([2]; at 50.0 µM) was 96.3% (active). For the same compound, the growth inhibition [3, 7] was -3%, the growth inhibition [3, 8] was -12% and the growth inhibition ([3]; at 50.0 µM) was 94.2% (active). The growth inhibition [4, 7] was 17%, the growth inhibition [4, 8] was -10% and the growth inhibition ([4]; at 50.0 µM) was 90.8% (active). For the same compound, the growth inhibition [5, 7] was 19%, the growth inhibition [5, 8] was -15% and the growth inhibition ([5]; at 50.0 µM) was 94.5% (active). The growth inhibition [6, 7] was -25%, the growth inhibition [6, 8] was -7% and the growth inhibition ([6]; at 50.0 µM) was 94.2% (active).

In the case of `Cc1ccc(S(=O)(=O)N/N=C2/CCC3(O)CC2(C)CCC2[C@H]3CC2(C)C)cc1` (stereo not given in full), the growth inhibition [1, 7] is reported as 17%, the growth inhibition [1, 8] is reported as 72% (active) and the growth inhibition ([1]; at 50.0 µM) is reported as 66.7%. The growth inhibition [2, 7] was -7%, the growth inhibition [2, 8] was 83% (active) and the growth inhibition ([2]; at 50.0 µM) was 57.2%. The growth inhibition [3, 7] was 1%, the growth inhibition [3, 8] was 54% and the growth inhibition ([3]; at 50.0 µM) was 70.2% (active). The growth inhibition [4, 7] was 13%, the growth inhibition [4, 8] was 69% and the growth inhibition ([4]; at 50.0 µM) was 83.8% (active). The growth inhibition [5, 7] was 2%, the growth inhibition [5, 8] was 86% (active) and the growth inhibition ([5]; at 50.0 µM) was 75% (active). The growth inhibition [6, 7] was 5%, the growth inhibition [6, 8] was 88% (active) and the growth inhibition ([6]; at 50.0 µM) was 70.7% (active).

Work on `CCCC(=O)NCCNC(=O)CCC` yielded a growth inhibition [1, 7] of -154%, a growth inhibition [1, 8] of -159% and a growth inhibition ([1]; at 50.0 µM) of 4.35%. It also gave a growth inhibition [2, 7] of -48%, a growth inhibition [2, 8] of -54% and a growth inhibition ([2]; at 50.0 µM) of 7.75%. The growth inhibition [3, 7] was -61%, the growth inhibition [3, 8] was -62% and the growth inhibition ([3]; at 50.0 µM) was 1.75%. The growth inhibition [4, 7] was -50%, the growth inhibition [4, 8] was -62% and the growth inhibition ([4]; at 50.0 µM) was 45.8%. It also gave a growth inhibition [5, 7] of -69%, a growth inhibition [5, 8] of -82% and a growth inhibition ([5]; at 50.0 µM) of -3.15%. It also gave a growth inhibition [6, 7] of -139%, a growth inhibition [6, 8] of -117% and a growth inhibition ([6]; at 50.0 µM) of 10.1%.

Work on `N#CC(Cc1ccc(CC(C#N)(c2ccccc2)c2ccccn2)cc1)(c1ccccc1)c1ccccn1` (stereo not given) yielded a growth inhibition [1, 7] of -1%, a growth inhibition [1, 8] of 3% and a growth inhibition ([1]; at 50.0 µM) of 20.9%. It also gave a growth inhibition [2, 7] of -2%, a growth inhibition [2, 8] of 3% and a growth inhibition ([2]; at 50.0 µM) of 34.5%. It also gave a growth inhibition [3, 7] of -4%, a growth inhibition [3, 8] of -1% and a growth inhibition ([3]; at 50.0 µM) of 10.9%. For the same compound, the growth inhibition [4, 7] was -6%, the growth inhibition [4, 8] was 1% and the growth inhibition ([4]; at 50.0 µM) was 2.75%. It also gave a growth inhibition [5, 7] of -2%, a growth inhibition [5, 8] of -8% and a growth inhibition ([5]; at 50.0 µM) of 35.4%. It also gave a growth inhibition [6, 7] of -2%, a growth inhibition [6, 8] of 2% and a growth inhibition ([6]; at 50.0 µM) of 14.8%.

For `C=C(CN(C)C)C(=O)c1ccc(Oc2ccccc2)cc1`, the growth inhibition [1, 7] was 99% (active), the growth inhibition [1, 8] was 100% (active) and the growth inhibition ([1]; at 50.0 µM) was 99.2% (active). For the same compound, the growth inhibition [2, 7] was 99% (active), the growth inhibition [2, 8] was 100% (active) and the growth inhibition ([2]; at 50.0 µM) was 99.4% (active). The growth inhibition [3, 7] was 99% (active), the growth inhibition [3, 8] was 100% (active) and the growth inhibition ([3]; at 50.0 µM) was 59.5%. The growth inhibition [4, 7] was 71% (active), the growth inhibition [4, 8] was 99% (active) and the growth inhibition ([4]; at 50.0 µM) was 99.4% (active). For the same compound, the growth inhibition [5, 7] was 99% (active), the growth inhibition [5, 8] was 100% (active) and the growth inhibition ([5]; at 50.0 µM) was 98.8% (active). For the same compound, the growth inhibition [6, 7] was 98% (active), the growth inhibition [6, 8] was 100% (active) and the growth inhibition ([6]; at 50.0 µM) was 99.5% (active).

In the case of `CCn1c2ccc([N+](=O)[O-])cc2c2c([N+](=O)[O-])c(-n3cccc3)ccc21`, the growth inhibition [1, 7] is reported as 24%, the growth inhibition [1, 8] is reported as 59% and the growth inhibition ([1]; at 50.0 µM) is reported as 86% (active). For the same compound, the growth inhibition [2, 7] was 2%, the growth inhibition [2, 8] was 10% and the growth inhibition ([2]; at 50.0 µM) was 0.3%. It also gave a growth inhibition [3, 7] of 5%, a growth inhibition [3, 8] of 28% and a growth inhibition ([3]; at 50.0 µM) of 36.4%. It also gave a growth inhibition [4, 7] of -3%, a growth inhibition [4, 8] of 6% and a growth inhibition ([4]; at 50.0 µM) of 8.9%. For the same compound, the growth inhibition [5, 7] was -3%, the growth inhibition [5, 8] was -4% and the growth inhibition ([5]; at 50.0 µM) was 10.9%. The growth inhibition [6, 7] was 3%, the growth inhibition [6, 8] was 29% and the growth inhibition ([6]; at 50.0 µM) was 21.2%.
